# Results filed as inconclusive are left out. Where a call stands in place of a potency, no number is given. The source made the active and inactive calls. Unless noted, calls follow the shape of the dose curve; as a rule, active = well fitted curve in the direction sought with a large enough effect; inconclusive = small, poorly fitted or top-dose-only effect, or another doubt; inactive = no such curve, though single readings can be large; an effect the other way counts as inactive or inconclusive. Starred links: 1 amine or outer side, 2 acyl side, 3 side chain; linkers in the order of their positions; H or OH if unused. Positions of bridges follow the written chain, without caps; N, C: chain ends. Non-standard residues stand in square brackets, D forms with d. Residues, ends and D or L forms follow the SMILES beside them. Groups on a side chain read outwards from the residue. ξ: configuration not given here. *: point of attachment. X3 = C[C@@H](Oc1ccc([C@H](N[*:1])C(=O)[*:2])cc1)[C@]1(/C=C\C(=O)[*:3])CO1; Phg(4-OMe) = COc1ccc([C@H](N)C(=O)O)cc1; d(aIle) = CC[C@H](C)[C@@H](N)C(=O)O; d(aThr) = C[C@@H](O)[C@@H](N)C(=O)O; NMeF = CN[C@@H](Cc1ccccc1)C(=O)O; X2 = CC(C)[C@@H](O)C(C)C(=O)*; ξNMeF = CNC(Cc1ccccc1)C(=O)O; Isobutyryl = CC(C)C(=O)*; ξT = CC(O)C(N)C(=O)O; ξS = NC(CO)C(=O)O
# What was measured:
# [1] = HEK-293 Cancer Cell Toxicity qHTS against the NCATS CANVASS Library (AID 1347355); also: series mostly up to about 46 µM; nearly all actives have a fitted effect of over 65% in size
# In short: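 1000 cells/well, 4 h pre-incubation 37 °C/5% CO2; 11-pnt titration; 72 h; CellTiter-Glo 15 min RT, luminescence.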
# [2] = HPAF-II 24hr Apoptosis Induction qHTS against the NCATS CANVASS Library (AID 1347356)
# In short: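 500 HPAF-II cells/well; compounds in 11-pnt qHTS; 24 h, 37 C/5% CO2; Caspase-Glo 3/7 added, 15 min RT dark; luminescence read. Doxorubicin control.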
# [3] = HEK293 18hr Apoptosis Induction qHTS against the NCATS CANVASS Library (AID 1347357)
# In short: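 Caspase-Glo 3/7 luminescence (15 min, room temperature) measured apoptosis after an 18-hour, 37 degrees C exposure of HEK293 cells (500 cells/well) to compounds in 11 points.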
# [4] = HPAF-II 12hr Apoptosis Induction qHTS against the NCATS CANVASS Library (AID 1347358)
# In short: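 Caspase-Glo 3/7 luminescence (DEVD substrate) reports caspase activity in HPAF-II cells after 12 h compound treatment at 37 degrees C. Compounds were tested in an 11-point series. Doxorubicin served as control.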
# [5] = HEK293 12hr Apoptosis Induction qHTS against the NCATS CANVASS Library (AID 1347361)
# In short: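 HEK293 cells (500/well, DMEM + 10% FBS) were exposed to natural products across an 11-point series for 12 hours at 37 degrees C. Caspase-3/7 activity was then measured with DEVD luciferase luminescence after 15 min at room temperature.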
# [6] = target: Luciferin 4-monooxygenase (Photinus pyralis) (UniProt P08659); assay: Firefly luciferase counterscreen qHTS: Assay Interference Panel against the NCATS CANVASS Library (AID 1347363); also: potency is read from the fitted curve at half-maximal effect
# In short: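 Purified P. pyralis luciferase (0.04 ug/mL, 4x reagent) added to Tris-acetate buffer with 0.013 mM D-luciferin, 0.013 mM ATP and 13.3 mM Mg-acetate; compounds preincubated 15 min, then luminescence read after 5 min, RT.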
# [7] = KB-8-5-11 Cancer Cell Toxicity qHTS against the NCATS CANVASS Library (AID 1347364); also: nearly all actives have a fitted effect of over 75% in size
# In short: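 CellTiter-Glo luminescence after 72 h exposure; 500 KB-8-5-11 cells/well, DMEM/10% FBS, 37C, 5% CO2; compounds in 11-pt qHTS. Follow-up confirmation included medium with 1uM tariquidar.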
# [8] = KB-3-1 Cancer Cell Toxicity qHTS against the NCATS CANVASS Library (AID 1347366); also: series mostly up to about 46 µM; nearly all actives have a fitted effect of over 75% in size
# In short: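 CellTiter-Glo luminescence measured viability after 72 h at 37C. KB-3-1 cells were seeded at 500 per well in DMEM/10% FBS.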
# [9] = qHTS for ATAD5 Agonist screened against the NCATS CANVASS Library (AID 1347367);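 also: luciferase reporter driven by ATAD5 which rises upon DNA damage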
# In short: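 Genotoxicity via ATAD5-luciferase luminescence after 16 h compound exposure (11-point series) at 37C in HEK293T-ATAD5 cells. CellTiter-Fluor viability read precedes the luminescence read; MMS serves as positive control.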
# [10] = J3T Cancer Cell Toxicity qHTS against the NCATS CANVASS Library (AID 1347371)
# In short: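 Dog glioma J3T, 500 cells/well; cpd 11-pt qHTS; 72 hr, 37C/5% CO2; CellTiterGlo ATP luminescence readout.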
# [11] = target: Nuclear receptor subfamily 1 group I member 3 (Homo sapiens) (UniProt Q14994); assay: qHTS for Constitutive Androstane Receptor (CAR) Agonist screened against the NCATS CANVASS Library (AID 1347373);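 also: every well also contained 1.5 µM PK11195 alongside the test compound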; also: potency is read from the fitted curve at half-maximal effect
# In short: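 Luciferase read-out (ONE-Glo, 30 min RT) of CYP2B6-2.2kb promoter activity in double-stable HepG2-hCAR cells after 24hr compound exposure with 1.5uM PK11195 present; viability measured first by CellTiter-Fluor.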
# [12] = 10-beta competent E. coli microbial cell viability qHTS against the NCATS CANVASS Library (AID 1347376); also: series mostly up to about 46 µM
# In short: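 Luminescence from BacTiter-Glo ATP detection served as the viability read-out; bacteria (0.2 OD) had been incubated overnight at 37C with pin-transferred compounds at 11 concentrations.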
# [13] = DH5-alpha competent E. coli microbial cell viability qHTS against the NCATS CANVASS Library (AID 1347377); conditions: outcome: dose series up to 46.1 µM unless noted
# In short: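 Luminescent ATP read-out (BacTiter-Glo, 20 min RT) after overnight 37C culture of DH5-alpha E. coli with compounds; daunomycin control at 0.2 nM–9.2 uM final.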
# [14] = qHTS for H2AX Agonists against the NCATS CANVASS Library (AID 1347378)
# In short: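 Phospho-H2AX (S139) in CHO-K1 lysates measured by HTRF, reported as 665/615 nm emission ratio after 24 hr antibody incubation at room temperature. Cells were first treated with a compound series for 3 hr at 37C (0.76% DMSO final).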
# [15] = Inflammasome Signaling qHTS Counterscreen: IL-1-beta AlphaLISA counterscreen against the NCATS CANVASS Library (AID 1347381);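 also: cell-free check with purified IL-1β in medium and no THP-1 cells; series mostly up to about 57 µM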
# In short: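 Here, no cellular stimulation occurs; compounds in an 11-point series meet 4 pg purified IL-1-beta directly. Bead-based AlphaLISA detection follows (1 h acceptor/antibody, then 30 min donor, dark, room temperature), with excitation at 680 nm.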
# [16] = Cytotoxicity qHTS for assessment of Hepg2 cells membrane integrity screened against the NCATS CANVASS Library (AID 1347387)
# In short: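 LDH release read by fluorescence (560 nm ex/590 nm em) after CytoTox-ONE addition and 10 min RT; signal tracks lysed cells. HepG2, 2000 cells/well, plated overnight; compound 5 hr, 37C, 5% CO2, final 0.59 nM - 46 uM, 11 points.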
# [17] = qHTS for activators of dead-cell proteases activity screened against the NCATS CANVASS Library (AID 1347392);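 also: luminescence from protease leaking out of membrane-damaged cells cleaving impermeant substrate; rising signal means more cytotoxicity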
# In short: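 HepG2, 2000 cells/well, 18 h attach; cpd 11-pt, 5 h 37C 5% CO2; CytoTox-Glo (AAF-aminoluciferin) 15 min RT; luminescence read.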
# [18] = Redox Reaction Profiling qHTS: Assay Interference Panel against the NCATS CANVASS Library (AID 1347401)
# In short: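 Fluorescence read-out (525 nm excitation, 598 nm emission) at time zero and after 15 min in the dark tracked resorufin formation. Mix: 5 uM resazurin, 200 uM DTT, HEPES pH 7.3 buffer with NaCl.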
# [19] = qHTS for inhibitors of Rabies Virus screened against the NCATS CANVASS Library (AID 1347402; calls by dose curve; also: series mostly up to about 46 µM)
# Luciferin 4-monooxygenase (Photinus pyralis), sequence (P08659 whole entry, looked up): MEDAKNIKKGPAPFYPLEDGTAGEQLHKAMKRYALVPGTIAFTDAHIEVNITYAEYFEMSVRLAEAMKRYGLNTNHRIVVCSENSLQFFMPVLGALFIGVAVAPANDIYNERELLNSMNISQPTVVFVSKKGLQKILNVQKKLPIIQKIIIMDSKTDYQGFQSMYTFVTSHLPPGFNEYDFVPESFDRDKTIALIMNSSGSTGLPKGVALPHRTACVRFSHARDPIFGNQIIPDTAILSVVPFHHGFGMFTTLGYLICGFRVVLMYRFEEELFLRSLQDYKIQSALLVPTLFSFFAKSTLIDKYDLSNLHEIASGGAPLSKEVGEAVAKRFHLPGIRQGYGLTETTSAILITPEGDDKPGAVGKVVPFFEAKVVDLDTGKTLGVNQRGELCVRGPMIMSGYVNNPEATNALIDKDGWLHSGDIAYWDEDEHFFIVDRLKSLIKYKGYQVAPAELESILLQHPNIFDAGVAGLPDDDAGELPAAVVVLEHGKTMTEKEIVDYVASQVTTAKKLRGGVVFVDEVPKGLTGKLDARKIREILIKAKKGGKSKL
# Nuclear receptor subfamily 1 group I member 3 (Homo sapiens), sequence (Q14994 whole entry, looked up): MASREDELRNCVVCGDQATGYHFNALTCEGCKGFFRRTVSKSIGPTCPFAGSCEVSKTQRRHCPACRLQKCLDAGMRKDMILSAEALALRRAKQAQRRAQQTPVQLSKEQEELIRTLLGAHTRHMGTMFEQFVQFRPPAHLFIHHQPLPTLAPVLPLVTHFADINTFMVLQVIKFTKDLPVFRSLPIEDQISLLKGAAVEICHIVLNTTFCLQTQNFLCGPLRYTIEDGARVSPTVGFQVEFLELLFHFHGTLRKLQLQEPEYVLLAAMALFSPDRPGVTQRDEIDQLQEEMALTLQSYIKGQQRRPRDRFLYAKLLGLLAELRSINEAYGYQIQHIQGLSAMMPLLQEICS
compound,measurement,setting,value
CC[C@H](C)[C@H]1NC(=O)[C@@H](NC(=O)C(C)[C@H](O)C(C)C)[C@@H](C)OC(=O)C2COC(=O)CNC(=O)/C=C\[C@]3(CO3)[C@@H](C)Oc3ccc(cc3)[C@H](NC1=O)C(=O)N(C)C(Cc1ccccc1)C(=O)NC(C(C)O)C(=O)N2 (some centres undefined) (X2-T[d(aIle)][X3][ξNMeF][ξT][ξS]; ester 1-C; linker 3-6 via G),Potency,[1],inactive
same,outcome,[2],inactive
same,outcome,[3],inactive
same,outcome,[4],inactive
same,outcome,[5],inactive
same,Potency,[6],inactive
same,Potency,[7],inactive
same,Potency,[8],inactive
same,Potency,[9],inactive
same,Potency,[10],inactive
same,Potency,[11],inactive
same,outcome,[12],inactive
same,outcome,[13],inactive
same,Potency,[14],inactive
same,outcome,[15],inactive
same,outcome,[16],inactive
same,outcome,[17],inactive
same,Potency,[18],inactive
same,outcome,[19],inactive
O[C@H]1C=C[C@@]23CCN(Cc4cc5c(cc42)OCO5)[C@@H]3C1,Potency,[1],inactive
same,outcome,[2],inactive
same,outcome,[3],inactive
same,outcome,[4],inactive
same,outcome,[5],inactive
same,Potency,[6],inactive
same,Potency,[7],inactive
same,Potency,[8],inactive
same,Potency,[9],inactive
same,Potency,[10],inactive
same,Potency,[11],inactive
same,outcome,[12],inactive
same,outcome,[13],inactive
same,Potency,[14],inactive
same,outcome,[15],inactive
same,outcome,[16],inactive
same,outcome,[17],inactive
same,Potency,[18],inactive
same,outcome,[19],inactive
c1ccc2nc3c(cc2c1)[nH]c1ccccc13,Potency,[1],inactive
same,outcome,[2],inactive
same,outcome,[3],inactive
same,outcome,[4],inactive
same,outcome,[5],inactive
same,Potency,[6],1.72 µM (active)
same,Potency,[7],inactive
same,Potency,[8],inactive
same,Potency,[9],inactive
same,Potency,[10],inactive
same,Potency,[11],18.6 µM (active)
same,outcome,[12],inactive
same,outcome,[13],inactive
same,Potency,[14],inactive
same,outcome,[15],inactive
same,outcome,[16],inactive
same,outcome,[17],inactive
same,Potency,[18],inactive
same,outcome,[19],inactive
C=C[C@]1(C)CC[C@@H]([C@H](C)C(=O)/C=C/C(C)C)O1,outcome,[19],inactive
C[C@@]12CCC[C@@](C)(C(=O)O)[C@H]1CC[C@]13C[C@H]4C[C@H](O[C@@]4(C)C1)[C@H]32,outcome,[19],inactive
O=c1cc(-c2ccc(O)cc2)oc2c([C@@H]3OC(CO)[C@H](O)[C@@H](O)[C@H]3O)c(O)cc(O)c12 (some centres undefined),outcome,[19],inactive
C/C(=C\[C@@H](C)CC/C=C/CC/C=C/C(=O)O)[C@H](O)[C@H](C)C(=O)CCCC1CC(=O)NC(=O)C1,outcome,[19],inactive
CCC1=C2CCCN3C(=O)O[C@H]([C@H]1OC(C)=O)[C@H]23,outcome,[19],inactive
COc1ccc2cc(NC(=O)C3=NO[C@H]4[C@H](O)C=C[C@@H](Cl)[C@@]4(O)C3)c(=O)oc2c1OC,outcome,[19],inactive
C/C1=C/[C@@H](C)[C@H](O)[C@@H](O)/C=C/CC/C=C/C(=O)O[C@@H]1[C@H](C)C(=O)/C=C/CC1CC(=O)NC(=O)C1,outcome,[19],inactive
COc1ccc([C@@H]2c3cc4c(cc3C[C@H](C)C2C)OCO4)cc1OC (some centres undefined),outcome,[19],inactive
C=C1CC[C@@H](O[C@H]2C[C@@](O)([C@H](C)NC(=O)c3[nH]c(C)c(Cl)c3Cl)[C@H](O)[C@@H](C)O2)[C@@H]2C=C[C@H](C)C(/C(O)=C3/C(=O)[C@H](C(C)C)N([C@@H]4O[C@H](C)[C@H](OC(N)=O)[C@H](OC(C)=O)[C@@H]4OC)C3=O)[C@@H]12 (some centres undefined),outcome,[19],inactive
C=C(C)[C@@H]1CC[C@]2(C)CC[C@]3(C)[C@H](CC[C@@H]4[C@@]5(C)CC[C@H](O)C(C)(C)[C@@H]5CC[C@]43C)[C@@H]12,outcome,[19],inactive
C[C@]12CCC[C@](C)(C(=O)O)[C@@H]1CC[C@@]1(C)c3cocc3CC[C@H]21,outcome,[19],inactive
C[C@]12CC[C@]3(C1)[C@H](CC2=O)CC(OC(=O)c1ccccc1)[C@H]1[C@@](CO)(C(=O)O)CCC[C@@]13C (some centres undefined),outcome,[19],inactive
O=C1c2c(O)cc(O)cc2OC(c2ccc(O)cc2)C1O (centres undefined),outcome,[19],inactive
CCCCCCCCCCCCCCCC(=O)OC/C=C(\C)CCCC(C)CC(C)C(C)C (centres undefined),outcome,[19],inactive
C=C1CCC2C(C)(C(=O)O)CCC(CC/C(C)=C/C(=O)NC(CCC(N)=O)C(=O)O)[C@@]2(C)C1 (some centres undefined),outcome,[19],inactive
CC[C@H](C)[C@H]1NC(=O)[C@@H](NC(=O)C(C)C)[C@@H](C)OC(=O)[C@H](COC(=O)CNC(C)=O)NC(=O)[C@@H]([C@@H](C)O)NC(=O)[C@H](Cc2ccccc2)N(C)C(=O)[C@H](c2ccc(OC)cc2)NC1=O (Isobutyryl-T[d(aIle)][Phg(4-OMe)][NMeF][d(aThr)]S([Gly-Ac]); ester 1-C),outcome,[19],inactive
C[C@@]1(CCC(=O)Nc2c(O)ccc(C(=O)O)c2O)C(=O)C=C[C@]23C[C@H]4C[C@H](O[C@@]4(C)C2)C31 (some centres undefined),outcome,[19],inactive
CC(C)=CCC/C(C)=C/Cc1cc([C@@H]2CC(=O)c3c(cc(O)c(CC=C(C)C)c3O)O2)ccc1O,outcome,[19],inactive
C/C(=C\[C@@H](C)CC/C=C/CC/C=C/C(=O)O)[C@@H](O)[C@H](C)C(=O)CCCC1CC(=O)NC(=O)C1,outcome,[19],inactive
C[C@@H]1O[C@@H](Oc2c(-c3ccc(O)cc3)oc3cc(O)cc(O)c3c2=O)[C@H](O)[C@H](O)[C@H]1O,outcome,[19],inactive
C=C[C@]1(C)CC[C@@H]([C@H](C)C(=O)CC=C(C)C)O1,outcome,[19],inactive
CCCc1c2c([nH]c(=O)c1C)C(=O)c1[nH]c(=O)c(C)c(CCC)c1C2=O,outcome,[19],inactive
CN1CC[C@@]23c4ccccc4N[C@@H]1[C@@]21CCN(C)[C@@H]3Nc2ccccc21,outcome,[19],inactive
C[C@H](CCC(O)C(C)(O)CO)[C@@]1(O)CC[C@@]2(C)C3=C(CC[C@@]21C)[C@@]1(C)CCC(OC(=O)CCC(=O)O)C(C)(C)[C@@H]1CC3 (some centres undefined),outcome,[19],inactive
O=C1c2c(O)cc(O)cc2O[C@@H](c2ccc(O)cc2)[C@@H]1c1c(O)cc(O)c2c(=O)cc(-c3ccc(O)c(O)c3)oc12,outcome,[19],inactive
C=C[C@@]1(C)CC[C@@H]([C@H](C)C(=O)/C=C/C(C)C)O1,outcome,[19],inactive
COc1ccc2[nH]c3c(c2c1)CCN1C[C@H]2C[C@@H](OC(=O)c4cc(OC)c(OC)c(OC)c4)[C@H](OC)[C@@H](OC)[C@H]2C[C@H]31,outcome,[19],inactive

# Reference: PubChem BioAssay (NCATS)
